Data published in the supplement of paper PMC11732987, “Enantioselective OTUD7B fragment discovery through chemoproteomics screening and high-throughput optimisation” (Communications Chemistry, 2025).

Key:
Assay in all cases: log2 ratio of Biotin-Ahx-Ub-VS probe labelling (fragment/DMSO); higher = less target engagement (more negative = stronger competition), active = hit call of the paper (q ≤ 0.05, log2 ratio ≤ -1)
Conditions in all cases: compound concentration: 200 uM; treatment time: 3 h
USP34 = USP34 (UniProt Q70CQ2)
In short: (§1)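 Using Biotin-Ahx-Ub-VS at 0.5 µM final for 1 h, DUBs were labelled in HEK293T lysate (495 µg per sample) that had first been treated in triplicate with fragment at 200 µM or vehicle for 3 h. NeutrAvidin enrichment, LysC and trypsin digestion and diaPASEF LC-MS/MS followed. Spectronaut label-free quantities were global-median-normalised. Values are average log2 fragment/vehicle ratios by unpaired t-test, using proteins with ≥2 unique peptides.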

USP36 = biological target: T1, USP36 (UniProt Q9P275)
T1 sequence (whole entry): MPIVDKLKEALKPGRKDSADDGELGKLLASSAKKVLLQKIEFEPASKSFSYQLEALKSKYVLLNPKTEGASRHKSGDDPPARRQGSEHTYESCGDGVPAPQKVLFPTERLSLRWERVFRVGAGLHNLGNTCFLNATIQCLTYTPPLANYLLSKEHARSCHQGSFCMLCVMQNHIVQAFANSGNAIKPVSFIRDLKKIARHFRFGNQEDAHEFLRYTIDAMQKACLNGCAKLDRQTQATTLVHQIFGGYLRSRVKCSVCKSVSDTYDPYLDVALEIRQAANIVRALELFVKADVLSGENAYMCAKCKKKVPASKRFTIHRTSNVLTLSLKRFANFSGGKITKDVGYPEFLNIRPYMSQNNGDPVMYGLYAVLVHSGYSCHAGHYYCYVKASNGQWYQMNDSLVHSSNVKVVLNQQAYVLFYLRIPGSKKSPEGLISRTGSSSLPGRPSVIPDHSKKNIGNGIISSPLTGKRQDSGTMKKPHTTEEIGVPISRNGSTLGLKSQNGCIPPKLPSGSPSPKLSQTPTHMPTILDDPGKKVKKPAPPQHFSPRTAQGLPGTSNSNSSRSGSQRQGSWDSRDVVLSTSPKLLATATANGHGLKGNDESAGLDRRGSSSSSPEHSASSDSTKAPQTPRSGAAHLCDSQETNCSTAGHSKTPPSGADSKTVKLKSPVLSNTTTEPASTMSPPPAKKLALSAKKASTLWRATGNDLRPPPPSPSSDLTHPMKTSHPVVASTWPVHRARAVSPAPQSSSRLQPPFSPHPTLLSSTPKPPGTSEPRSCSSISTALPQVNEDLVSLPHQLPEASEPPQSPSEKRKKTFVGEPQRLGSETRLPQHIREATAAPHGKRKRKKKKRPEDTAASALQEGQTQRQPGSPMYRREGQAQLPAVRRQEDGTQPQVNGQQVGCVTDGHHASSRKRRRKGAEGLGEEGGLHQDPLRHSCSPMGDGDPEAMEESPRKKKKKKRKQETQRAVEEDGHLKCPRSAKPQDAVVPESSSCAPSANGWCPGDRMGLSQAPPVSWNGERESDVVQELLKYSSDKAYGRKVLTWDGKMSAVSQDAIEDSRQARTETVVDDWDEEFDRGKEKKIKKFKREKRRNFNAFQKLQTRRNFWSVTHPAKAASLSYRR
In short: as §1

USP38 = biological target: T2, USP38 (UniProt Q8NB14)
T2 sequence (whole entry): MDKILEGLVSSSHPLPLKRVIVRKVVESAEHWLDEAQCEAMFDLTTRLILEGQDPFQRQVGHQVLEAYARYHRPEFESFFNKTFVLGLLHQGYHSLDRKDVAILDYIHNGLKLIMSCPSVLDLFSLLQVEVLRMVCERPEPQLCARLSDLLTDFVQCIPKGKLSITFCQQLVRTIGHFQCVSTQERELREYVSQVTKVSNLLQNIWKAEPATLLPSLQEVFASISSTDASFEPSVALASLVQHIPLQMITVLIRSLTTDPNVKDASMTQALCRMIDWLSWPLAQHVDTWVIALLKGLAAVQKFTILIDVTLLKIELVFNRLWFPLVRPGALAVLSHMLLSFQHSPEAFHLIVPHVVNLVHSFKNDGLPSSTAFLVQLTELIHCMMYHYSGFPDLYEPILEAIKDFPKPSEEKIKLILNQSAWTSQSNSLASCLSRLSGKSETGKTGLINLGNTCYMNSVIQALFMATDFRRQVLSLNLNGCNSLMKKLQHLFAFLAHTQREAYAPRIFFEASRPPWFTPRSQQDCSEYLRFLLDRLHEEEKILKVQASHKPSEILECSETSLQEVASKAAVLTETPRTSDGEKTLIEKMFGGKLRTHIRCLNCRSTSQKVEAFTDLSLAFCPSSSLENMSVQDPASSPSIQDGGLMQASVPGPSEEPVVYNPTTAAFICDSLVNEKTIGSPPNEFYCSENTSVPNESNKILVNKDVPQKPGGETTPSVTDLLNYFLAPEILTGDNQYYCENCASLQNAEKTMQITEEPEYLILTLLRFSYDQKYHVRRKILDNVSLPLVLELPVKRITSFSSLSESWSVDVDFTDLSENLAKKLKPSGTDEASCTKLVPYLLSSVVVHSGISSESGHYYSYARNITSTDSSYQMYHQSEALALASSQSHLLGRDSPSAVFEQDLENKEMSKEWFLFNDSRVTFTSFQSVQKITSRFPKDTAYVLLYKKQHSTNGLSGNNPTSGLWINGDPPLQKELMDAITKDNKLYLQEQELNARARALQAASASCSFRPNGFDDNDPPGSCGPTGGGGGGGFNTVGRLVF
In short: as §1

USP39 = biological target: T3, USP39 (UniProt Q53GS9)
T3 sequence (whole entry): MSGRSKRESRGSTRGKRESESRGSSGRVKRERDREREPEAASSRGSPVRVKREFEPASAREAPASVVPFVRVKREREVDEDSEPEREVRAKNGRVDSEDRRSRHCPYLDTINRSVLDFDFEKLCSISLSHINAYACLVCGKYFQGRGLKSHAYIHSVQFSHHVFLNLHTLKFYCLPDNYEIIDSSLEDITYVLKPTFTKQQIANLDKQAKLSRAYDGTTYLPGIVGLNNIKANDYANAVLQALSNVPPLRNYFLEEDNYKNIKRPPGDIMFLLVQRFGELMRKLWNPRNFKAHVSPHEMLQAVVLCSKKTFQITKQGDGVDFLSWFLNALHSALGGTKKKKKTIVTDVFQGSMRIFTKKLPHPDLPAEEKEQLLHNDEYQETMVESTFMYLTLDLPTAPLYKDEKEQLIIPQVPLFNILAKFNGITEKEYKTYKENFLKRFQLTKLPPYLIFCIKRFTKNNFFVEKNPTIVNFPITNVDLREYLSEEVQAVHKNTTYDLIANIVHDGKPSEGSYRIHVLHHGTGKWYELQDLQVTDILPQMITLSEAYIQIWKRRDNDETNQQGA
In short: as §1

USP4 = biological target: T4, USP4 (UniProt Q13107)
T4 sequence (whole entry): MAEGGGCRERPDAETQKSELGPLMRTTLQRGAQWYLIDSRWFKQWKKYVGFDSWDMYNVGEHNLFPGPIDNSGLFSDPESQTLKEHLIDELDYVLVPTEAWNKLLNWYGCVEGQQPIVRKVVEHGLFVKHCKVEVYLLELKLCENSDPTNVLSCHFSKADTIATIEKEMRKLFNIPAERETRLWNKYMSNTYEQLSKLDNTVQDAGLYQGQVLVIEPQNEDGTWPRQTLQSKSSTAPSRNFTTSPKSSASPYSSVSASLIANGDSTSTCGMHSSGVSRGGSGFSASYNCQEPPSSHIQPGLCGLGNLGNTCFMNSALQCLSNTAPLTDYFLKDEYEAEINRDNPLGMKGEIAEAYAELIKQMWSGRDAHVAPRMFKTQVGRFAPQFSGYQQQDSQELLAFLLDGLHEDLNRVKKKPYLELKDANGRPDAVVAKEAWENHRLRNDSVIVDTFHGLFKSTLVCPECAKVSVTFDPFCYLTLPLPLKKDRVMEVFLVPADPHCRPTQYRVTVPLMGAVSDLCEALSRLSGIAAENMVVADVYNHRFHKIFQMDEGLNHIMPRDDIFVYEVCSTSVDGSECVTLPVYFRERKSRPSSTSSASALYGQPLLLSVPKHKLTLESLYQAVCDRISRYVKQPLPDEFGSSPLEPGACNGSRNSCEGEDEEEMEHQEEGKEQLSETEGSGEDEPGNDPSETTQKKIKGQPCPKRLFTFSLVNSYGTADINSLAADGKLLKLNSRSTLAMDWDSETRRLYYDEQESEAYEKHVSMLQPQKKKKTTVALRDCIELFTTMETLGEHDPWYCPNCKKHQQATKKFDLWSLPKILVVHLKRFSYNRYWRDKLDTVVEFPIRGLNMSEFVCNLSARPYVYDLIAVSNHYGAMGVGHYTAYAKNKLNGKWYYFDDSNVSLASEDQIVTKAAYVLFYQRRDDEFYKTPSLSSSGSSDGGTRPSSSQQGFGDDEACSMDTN
In short: as §1

Measured: log2 ratio of Biotin-Ahx-Ub-VS probe labelling

Sequence of USP34 (Q70CQ2 whole entry, the tested form may be a part): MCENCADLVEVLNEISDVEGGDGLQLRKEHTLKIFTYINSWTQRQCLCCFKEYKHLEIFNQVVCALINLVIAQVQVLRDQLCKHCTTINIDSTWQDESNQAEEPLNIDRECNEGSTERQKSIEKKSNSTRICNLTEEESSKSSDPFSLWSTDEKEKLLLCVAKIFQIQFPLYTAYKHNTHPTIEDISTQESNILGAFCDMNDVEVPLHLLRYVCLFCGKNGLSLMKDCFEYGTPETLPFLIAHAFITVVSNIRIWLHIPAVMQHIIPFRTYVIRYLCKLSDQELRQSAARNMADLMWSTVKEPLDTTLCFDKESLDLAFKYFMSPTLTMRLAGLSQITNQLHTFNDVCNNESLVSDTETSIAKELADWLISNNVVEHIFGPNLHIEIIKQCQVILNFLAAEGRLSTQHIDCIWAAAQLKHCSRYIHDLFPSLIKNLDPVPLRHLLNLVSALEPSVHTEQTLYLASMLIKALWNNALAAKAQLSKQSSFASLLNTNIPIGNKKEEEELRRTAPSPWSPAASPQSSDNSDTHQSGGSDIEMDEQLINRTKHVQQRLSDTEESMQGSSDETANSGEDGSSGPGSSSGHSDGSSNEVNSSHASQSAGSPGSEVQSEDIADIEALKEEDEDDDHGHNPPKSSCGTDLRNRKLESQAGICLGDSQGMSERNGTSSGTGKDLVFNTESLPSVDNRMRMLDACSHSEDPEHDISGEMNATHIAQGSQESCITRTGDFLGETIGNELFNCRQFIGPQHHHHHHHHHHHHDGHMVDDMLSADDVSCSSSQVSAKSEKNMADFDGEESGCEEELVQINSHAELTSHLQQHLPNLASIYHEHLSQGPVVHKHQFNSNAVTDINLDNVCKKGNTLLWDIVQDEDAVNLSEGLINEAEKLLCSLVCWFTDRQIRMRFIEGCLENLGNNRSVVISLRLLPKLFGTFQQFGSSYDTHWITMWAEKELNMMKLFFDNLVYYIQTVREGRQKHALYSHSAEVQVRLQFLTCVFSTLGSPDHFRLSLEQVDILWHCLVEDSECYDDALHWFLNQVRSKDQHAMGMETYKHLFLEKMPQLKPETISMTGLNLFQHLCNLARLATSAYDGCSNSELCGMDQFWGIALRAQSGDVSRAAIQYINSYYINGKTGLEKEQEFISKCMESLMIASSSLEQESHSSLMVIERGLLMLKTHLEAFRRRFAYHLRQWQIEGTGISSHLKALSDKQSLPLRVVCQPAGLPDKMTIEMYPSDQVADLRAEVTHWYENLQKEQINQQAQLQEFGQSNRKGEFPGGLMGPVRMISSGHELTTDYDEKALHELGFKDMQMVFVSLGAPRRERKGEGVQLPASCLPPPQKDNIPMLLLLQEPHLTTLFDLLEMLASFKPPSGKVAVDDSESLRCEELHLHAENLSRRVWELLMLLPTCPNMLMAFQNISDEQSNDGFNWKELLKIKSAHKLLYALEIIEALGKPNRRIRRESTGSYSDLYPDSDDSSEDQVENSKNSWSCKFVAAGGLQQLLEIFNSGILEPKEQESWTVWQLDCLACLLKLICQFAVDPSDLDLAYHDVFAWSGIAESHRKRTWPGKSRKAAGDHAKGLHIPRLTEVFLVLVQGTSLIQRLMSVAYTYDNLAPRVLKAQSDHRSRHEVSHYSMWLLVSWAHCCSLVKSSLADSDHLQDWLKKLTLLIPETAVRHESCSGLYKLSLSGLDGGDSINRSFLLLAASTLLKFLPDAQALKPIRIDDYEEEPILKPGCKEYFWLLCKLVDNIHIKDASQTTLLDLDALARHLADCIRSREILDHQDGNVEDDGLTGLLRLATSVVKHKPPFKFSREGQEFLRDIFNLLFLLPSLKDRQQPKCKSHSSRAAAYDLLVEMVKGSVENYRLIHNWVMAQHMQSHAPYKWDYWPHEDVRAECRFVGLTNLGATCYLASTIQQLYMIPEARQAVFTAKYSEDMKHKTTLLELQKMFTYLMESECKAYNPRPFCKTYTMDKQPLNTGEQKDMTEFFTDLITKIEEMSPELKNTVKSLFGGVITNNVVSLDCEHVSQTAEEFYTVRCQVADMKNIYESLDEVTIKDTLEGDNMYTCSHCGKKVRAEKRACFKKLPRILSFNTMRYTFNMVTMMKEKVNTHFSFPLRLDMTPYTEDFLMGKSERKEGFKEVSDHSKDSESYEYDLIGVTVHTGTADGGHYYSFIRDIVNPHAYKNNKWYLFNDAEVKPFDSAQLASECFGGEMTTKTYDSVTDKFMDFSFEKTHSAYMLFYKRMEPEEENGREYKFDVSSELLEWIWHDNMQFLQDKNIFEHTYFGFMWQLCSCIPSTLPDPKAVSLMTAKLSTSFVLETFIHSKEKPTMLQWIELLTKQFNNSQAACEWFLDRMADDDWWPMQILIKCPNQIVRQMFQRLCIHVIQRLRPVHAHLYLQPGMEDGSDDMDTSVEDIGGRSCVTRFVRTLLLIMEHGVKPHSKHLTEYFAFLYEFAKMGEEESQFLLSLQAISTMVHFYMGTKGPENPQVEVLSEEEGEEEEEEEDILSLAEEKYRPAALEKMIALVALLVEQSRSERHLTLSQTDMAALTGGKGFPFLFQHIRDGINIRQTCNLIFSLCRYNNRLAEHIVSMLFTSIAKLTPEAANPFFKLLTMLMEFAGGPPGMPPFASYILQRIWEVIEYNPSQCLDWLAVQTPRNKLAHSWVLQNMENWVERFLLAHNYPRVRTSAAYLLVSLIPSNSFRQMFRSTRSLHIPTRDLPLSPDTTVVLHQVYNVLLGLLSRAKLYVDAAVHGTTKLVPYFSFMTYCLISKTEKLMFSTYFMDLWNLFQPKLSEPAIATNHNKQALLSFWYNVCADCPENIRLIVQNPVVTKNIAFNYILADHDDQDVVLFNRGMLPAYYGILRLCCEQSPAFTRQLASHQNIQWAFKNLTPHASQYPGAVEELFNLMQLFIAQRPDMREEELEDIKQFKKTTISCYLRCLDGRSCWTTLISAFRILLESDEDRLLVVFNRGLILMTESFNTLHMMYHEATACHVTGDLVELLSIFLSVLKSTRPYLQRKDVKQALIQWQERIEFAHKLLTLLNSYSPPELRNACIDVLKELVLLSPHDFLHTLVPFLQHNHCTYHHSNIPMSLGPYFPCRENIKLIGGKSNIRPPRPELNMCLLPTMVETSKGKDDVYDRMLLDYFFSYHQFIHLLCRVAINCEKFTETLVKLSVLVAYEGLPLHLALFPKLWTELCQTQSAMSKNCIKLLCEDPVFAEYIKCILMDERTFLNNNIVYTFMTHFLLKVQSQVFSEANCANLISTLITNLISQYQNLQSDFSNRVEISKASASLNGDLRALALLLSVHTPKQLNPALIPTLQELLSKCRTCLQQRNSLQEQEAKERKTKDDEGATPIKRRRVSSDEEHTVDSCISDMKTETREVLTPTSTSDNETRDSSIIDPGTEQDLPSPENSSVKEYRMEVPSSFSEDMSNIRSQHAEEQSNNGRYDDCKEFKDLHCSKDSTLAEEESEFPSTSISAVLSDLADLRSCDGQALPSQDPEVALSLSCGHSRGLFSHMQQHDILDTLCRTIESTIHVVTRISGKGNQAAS

O=C(CCl)Nc1cc2c(cc1Cl)OCCO2
inactive: USP34 -0.393 | USP36 0.206 | USP38 -0.183 | USP39 -0.137 | USP4 0.122
